Results as given in PubChem BioAssay (NCI).
The panel holds about 79,000 compounds, 15% with a hit somewhere; the sample as a whole holds those more often. The source made the active and inactive calls. Cut-off read from the data, not from the text of the source: active = growth inhibition above about 70%; inactive = the rest.

How the values were obtained:
[1] = NCI Yeast Anticancer Drug Screen. Data for the wt1 strain (AID 149);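 note: 0% = growth of vehicle-treated wt1 cultures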; settings: S. cerevisiae wt1 strain (SPY 50644) growth inhibition, stronger effect = higher value
Procedure, shortened: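 wt1 yeast, compound-treated; % growth inhibition vs vehicle control.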

[2] = NCI Yeast Anticancer Drug Screen. Data for the rad50EPP+ strain (AID 151);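 note: 0% = growth of vehicle-treated control cultures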; settings: S. cerevisiae rad50 mutant strain, stronger effect = higher value
Procedure, shortened: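 rad50EPP+ yeast treated with test compounds. Readout: growth vs vehicle control.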

[3] = NCI Yeast Anticancer Drug Screen. Data for the mgt1 strain (AID 153); settings: S. cerevisiae mgt1 mutant growth inhibition, stronger effect = higher value
Procedure, shortened: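 Growth inhibition relative to vehicle controls was scored for the mgt1 yeast strain after compound exposure.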

[4] = NCI Yeast Anticancer Drug Screen. Data for the rad50 strain (AID 155);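 note: 0% = growth of vehicle-only cultures of the same strain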; settings: S. cerevisiae rad50 strain growth inhibition, stronger effect = higher value
Procedure, shortened: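 Genetically altered yeast (DNA repair pathway); compound treatment; growth inhibition vs vehicle ctrl.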

[5] = NCI Yeast Anticancer Drug Screen. Data for the mec2-1 strain (AID 157); settings: S. cerevisiae mec2-1 strain, stronger effect = higher value
Procedure, shortened: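 Growth inhibition is read against vehicle-treated controls after compound exposure of the mec2-1 yeast strain, which is defective in DNA damage repair or cell cycle control.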

[6] = NCI Yeast Anticancer Drug Screen. Data for the rad14 strain (AID 159);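 note: 0% = growth of vehicle-treated control cultures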; settings: S. cerevisiae rad14 strain growth inhibition, stronger effect = higher value
Procedure, shortened: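 Test compounds were applied to a repair-deficient yeast strain. Its growth was then compared with that of cultures given vehicle alone, and inhibition was expressed relative to those controls.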

[7] = NCI Yeast Anticancer Drug Screen. Data for the sgs1 mgt1 strain (AID 161);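 note: 0% = growth of cultures given vehicle only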; settings: S. cerevisiae sgs1 mgt1 strain, stronger effect = higher value
Procedure, shortened: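 Yeast cells carrying a defined DNA-repair defect were exposed to test compounds. Growth inhibition was measured relative to vehicle-treated controls.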

[8] = NCI Yeast Anticancer Drug Screen. Data for the CLN2oe strain (AID 163);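 note: 0% = growth of vehicle-only control cultures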; settings: S. cerevisiae CLN2oe strain, stronger effect = higher value
Procedure, shortened: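 Compound-treated yeast; growth vs vehicle ctrl = % inhibition. Genetically altered strain (cell-cycle control).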

[9] = NCI Yeast Anticancer Drug Screen. Data for the cln2 rad14 strain (AID 165);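 note: 0% = growth equal to vehicle treated cultures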; settings: S. cerevisiae cln2 rad14 strain, stronger effect = higher value
Procedure, shortened: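 Growth inhibition, relative to vehicle-treated controls, is the read-out. The test organism is a yeast strain with defined genetic alterations, cln2 rad14.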

[10] = NCI Yeast Anticancer Drug Screen. Data for the bub3 strain (AID 167); settings: S. cerevisiae bub3 mutant strain, stronger effect = higher value
Procedure, shortened: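 Yeast carrying a defined mutation is treated with each compound, and growth is compared with that of vehicle-exposed cells to give inhibition.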

[11] = NCI Yeast Anticancer Drug Screen. Data for the wt2 strain (AID 169);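 note: 0% = growth of vehicle-treated yeast cultures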; settings: S. cerevisiae wt2 strain growth inhibition, stronger effect = higher value
Procedure, shortened: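 Compound exposure of yeast; growth compared with vehicle controls; inhibition reported.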

[12] = NCI Yeast Anticancer Drug Screen. Data for the mlh1 strain (AID 171);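 note: 0% = growth of vehicle-treated control cultures of the same strain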; settings: S. cerevisiae mlh1 strain growth inhibition, stronger effect = higher value
Procedure, shortened: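 Compounds are applied to a genetically altered yeast strain, and its growth is compared with that of vehicle-treated cultures to give percent inhibition.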

[13] = NCI Yeast Anticancer Drug Screen. Data for the sgs1 strain (AID 173);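 note: 0% = growth of vehicle-only control cultures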; settings: S. cerevisiae sgs1 mutant, stronger effect = higher value
Procedure, shortened: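 Compounds applied to genetically altered yeast; growth compared with vehicle-treated cultures to give % inhibition.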

[14] = NCI Yeast Anticancer Drug Screen. Data for the mlh1 rad18 strain (AID 175); settings: S. cerevisiae mlh1 rad18 strain growth inhibition, stronger effect = higher value
Procedure, shortened: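 Cells of a genetically altered yeast strain, deficient in DNA damage repair, were treated with compound. Their growth was then compared with that of vehicle-treated cultures to give inhibition.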

[15] = NCI Yeast Anticancer Drug Screen. Data for the rad18 strain (AID 177); settings: S. cerevisiae rad18 mutant growth inhibition, stronger effect = higher value
Procedure, shortened: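 Compounds are applied to a repair-deficient yeast strain, and growth is compared with that of vehicle-treated cultures to give percent inhibition.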

[16] = at 5.0 µM (retest, dose inferred, filed as 0.5)
[17] = at 50.0 µM (retest, dose inferred, filed as 5.0)

Measured: growth inhibition

CN(C)CCNC(=O)c1cccc2c1Oc1c(cccc1[N+](=O)[O-])O2
inactive: [1]; at 1.2 µM -13% | [1]; at 3.7 µM -20% | [1]; at 11.0 µM -14% | [1]; at 33.0 µM -12% | [1]; at 100.0 µM 29% | [2]; at 1.2 µM 0% | [2]; at 3.7 µM 9% | [2]; at 11.0 µM 3% | [2]; at 33.0 µM 26% | [2]; at 100.0 µM 68% | [3]; at 1.2 µM 9% | [3]; at 3.7 µM 17% | [3]; at 11.0 µM 16% | [3]; at 33.0 µM 30% | [3]; at 100.0 µM 60% | [4]; at 1.2 µM 6% | [4]; at 3.7 µM 10% | [4]; [16] 29% | [4]; at 11.0 µM 24% | [4]; at 50.0 µM 32.6% | [5]; at 1.2 µM -12% | [5]; at 3.7 µM -23% | [5]; [16] -7% | [5]; at 11.0 µM -20% | [5]; at 33.0 µM -9% | [5]; [17] 16% | [5]; at 50.0 µM 7.85% | [5]; at 100.0 µM 56% | [6]; at 1.2 µM -12% | [6]; at 3.7 µM -12% | [6]; at 11.0 µM -10% | [6]; at 33.0 µM -8% | [6]; at 100.0 µM 40% | [7]; [16] 11% | [7]; [17] 16% | [7]; at 50.0 µM 11.5% | [8]; at 1.2 µM 24% | [8]; at 3.7 µM 12% | [8]; at 11.0 µM 20% | [8]; at 33.0 µM 6% | [8]; at 100.0 µM 58% | [9]; [16] 47% | [9]; [17] 38% | [9]; at 50.0 µM 14.4% | [10]; at 1.2 µM 25% | [10]; at 3.7 µM 31% | [10]; [16] 20% | [10]; at 11.0 µM 13% | [10]; at 33.0 µM 26% | [10]; [17] 29% | [10]; at 50.0 µM 0.95% | [11]; at 1.2 µM -37% | [11]; at 3.7 µM -27% | [11]; at 11.0 µM -40% | [11]; at 33.0 µM -37% | [11]; at 100.0 µM 26% | [12]; at 1.2 µM 15% | [12]; at 3.7 µM 13% | [12]; at 11.0 µM 18% | [12]; at 33.0 µM 38% | [13]; at 1.2 µM -10% | [13]; at 3.7 µM 2% | [13]; at 11.0 µM -1% | [13]; at 33.0 µM 2% | [13]; at 100.0 µM 48% | [14]; [16] 15% | [14]; [17] 29% | [14]; at 50.0 µM 18.4% | [15]; at 1.2 µM -3% | [15]; at 3.7 µM 0% | [15]; at 11.0 µM -5% | [15]; at 33.0 µM 13% | [15]; at 100.0 µM 69%
active: [4]; at 33.0 µM 76% | [4]; [17] 72% | [4]; at 100.0 µM 95% | [10]; at 100.0 µM 74% | [12]; at 100.0 µM 75%

C/C(=N\Nc1ccc([N+](=O)[O-])cc1[N+](=O)[O-])c1sc(-n2nc(-c3ccccc3)cc2-c2ccccc2)nc1C
active: [4]; at 50.0 µM 80% | [7]; at 50.0 µM 75.3% | [10]; [17] 74% | [10]; at 50.0 µM 79% | [14]; at 50.0 µM 79.3%
inactive: [2]; at 1.2 µM 7% | [2]; at 3.7 µM 22% | [2]; at 11.0 µM 27% | [2]; at 33.0 µM 50% | [2]; at 100.0 µM 59% | [3]; at 1.2 µM 18% | [3]; at 3.7 µM 6% | [3]; at 11.0 µM 6% | [3]; at 33.0 µM 32% | [3]; at 100.0 µM 60% | [4]; at 1.2 µM -1% | [4]; at 3.7 µM 0% | [4]; [16] 25% | [4]; at 11.0 µM -15% | [4]; at 33.0 µM 4% | [4]; [17] 62% | [4]; at 100.0 µM 10% | [5]; at 1.2 µM 11% | [5]; at 3.7 µM 16% | [5]; [16] 0% | [5]; at 11.0 µM 15% | [5]; at 33.0 µM 22% | [5]; [17] 16% | [5]; at 50.0 µM 66% | [5]; at 100.0 µM 34% | [6]; at 1.2 µM -7% | [6]; at 3.7 µM -13% | [6]; at 11.0 µM -15% | [6]; at 33.0 µM -9% | [6]; at 100.0 µM -6% | [7]; [16] 11% | [7]; [17] 57% | [8]; at 1.2 µM 8% | [8]; at 3.7 µM 12% | [8]; at 11.0 µM 9% | [8]; at 33.0 µM 18% | [8]; at 100.0 µM 26% | [9]; [16] 29% | [9]; [17] 34% | [9]; at 50.0 µM 61.6% | [10]; at 1.2 µM 15% | [10]; at 3.7 µM 25% | [10]; [16] 31% | [10]; at 11.0 µM 46% | [10]; at 33.0 µM 42% | [10]; at 100.0 µM 62% | [11]; at 1.2 µM -21% | [11]; at 3.7 µM -22% | [11]; at 11.0 µM -25% | [11]; at 33.0 µM -11% | [11]; at 100.0 µM 68% | [12]; at 1.2 µM 1% | [12]; at 3.7 µM -15% | [12]; at 11.0 µM -16% | [12]; at 33.0 µM 5% | [12]; at 100.0 µM 25% | [13]; at 1.2 µM 0% | [13]; at 3.7 µM 6% | [13]; at 11.0 µM 13% | [13]; at 33.0 µM 11% | [13]; at 100.0 µM 25% | [14]; [16] 24% | [14]; [17] 60%

CCOC(=O)c1cc([N+](=O)[O-])c(Sc2ncnc3nc[nH]c23)c([N+](=O)[O-])c1
inactive: [1]; at 1.2 µM -22% | [1]; at 3.7 µM -26% | [1]; at 11.0 µM -6% | [1]; at 33.0 µM 62% | [2]; at 1.2 µM -8% | [2]; at 3.7 µM -8% | [2]; at 11.0 µM -5% | [2]; at 33.0 µM 6% | [2]; at 100.0 µM 22% | [4]; at 1.2 µM -40% | [4]; at 3.7 µM -18% | [4]; [16] 31% | [4]; at 11.0 µM 11% | [4]; [17] 63% | [4]; at 50.0 µM 17.4% | [5]; at 1.2 µM -22% | [5]; at 3.7 µM -13% | [5]; [16] 29% | [5]; at 11.0 µM 38% | [5]; at 50.0 µM 58% | [6]; at 1.2 µM -34% | [6]; at 3.7 µM -23% | [6]; at 11.0 µM -3% | [7]; [16] 6% | [7]; [17] -13% | [7]; at 50.0 µM 56% | [8]; at 1.2 µM -18% | [8]; at 3.7 µM -2% | [8]; at 11.0 µM 29% | [8]; at 33.0 µM 49% | [9]; [16] -5% | [9]; [17] -64% | [9]; at 50.0 µM 60.3% | [10]; at 1.2 µM -19% | [10]; at 3.7 µM -7% | [10]; [16] 7% | [10]; at 11.0 µM 43% | [10]; [17] 34% | [10]; at 50.0 µM 33.1% | [11]; at 1.2 µM -31% | [11]; at 3.7 µM -25% | [11]; at 11.0 µM 2% | [11]; at 33.0 µM 46% | [12]; at 1.2 µM -28% | [12]; at 3.7 µM -23% | [12]; at 11.0 µM 50% | [13]; at 1.2 µM 13% | [13]; at 3.7 µM 13% | [13]; at 11.0 µM 41% | [14]; [16] 55% | [15]; at 1.2 µM -17% | [15]; at 3.7 µM 9% | [15]; at 11.0 µM 55%
active: [1]; at 100.0 µM 92% | [4]; at 33.0 µM 75% | [4]; at 100.0 µM 89% | [5]; at 33.0 µM 89% | [5]; [17] 75% | [5]; at 100.0 µM 91% | [6]; at 33.0 µM 72% | [6]; at 100.0 µM 87% | [8]; at 100.0 µM 83% | [10]; at 33.0 µM 88% | [10]; at 100.0 µM 88% | [11]; at 100.0 µM 85% | [12]; at 33.0 µM 90% | [12]; at 100.0 µM 90% | [13]; at 33.0 µM 71% | [13]; at 100.0 µM 87% | [14]; [17] 89% | [14]; at 50.0 µM 86.2% | [15]; at 33.0 µM 82% | [15]; at 100.0 µM 84%
